Measurements taken from the supplement of paper PMC8183993.
“And” between values parts separate entries of the source, which are not always exact repeats. Identical values can stand only once. Counter-ions that a name gives are not always drawn. ± gives the standard deviation of the averaged measurements. In all, about 3,200 compounds were measured (“nuclei count (viability) relative to DMSO”: median about 99, lowest 2% from about 16 on). The sample as a whole holds a higher share of the lowest values than the screen did.

System: U2OS
Assay: nuclei count (viability) relative to DMSO (% of DMSO); higher = more viable cells
Conditions: 10 µM; 24 h
Experimental: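 Primary image-based screen in U2OS cells: compounds at 10 uM for 24 h, then a 1 h o-propargyl-puromycin (OPP) pulse, click labelling, and high-throughput microscopy. Mean cytoplasmic OPP intensity and nuclei count were normalised to DMSO wells within each plate (DMSO = 100) and averaged over triplicate plates.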

Row | Compound | nuclei count
1 | C/C=C1\NC(=O)[C@H]2CSSCC/C=C/[C@H](CC(=O)N[C@H](C(C)C)C(=O)N2)OC(=O)[C@H](C(C)C)NC1=O [Romidepsin (FK228 ,depsipeptide)] | 8.81
2 | CC#CCOC(=O)C1=CCCN(C)C1 [Arecaidine but-2-ynyl ester tosylate] | 101
3 | CNC(=O)c1cc(Oc2ccc(NC(=O)Nc3cc(C(C)(C)C)nn3-c3ccc4ncccc4c3)c(F)c2)ccn1 [DCC-2036 (Rebastinib)] | 70.1
4 | C=CC(=O)c1ccc2ccccc2c1 | 105
5 | NC(=O)c1ccncc1 [Isonicotinamide] | 99.6
6 | O=C(/C=C/c1ccc2ccccc2n1)c1ccncc1 | 11.3
7 | COC(=O)C1=C(C)NC(C)=C(C(=O)OCCSc2ccccc2)C1C (stereo unspecified) | 97.8
8 | CCS(=O)(=O)N1CCC[C@@H]2CN3CCc4cc(OC)ccc4[C@@H]3C[C@@H]21 | 101
9 | CC1=CC(=O)c2ccccc2C1=O [Menadione] | 54.1
10 | O=C1c2ccccc2C(=O)c2c1ccc(O)c2O [Alizarin] | 89.7
11 | CC[C@H](C)[C@H](N)C1=N[C@H](C(=O)N[C@@H](CC(C)C)C(=O)N[C@H](CCC(=O)[O-])C(=O)N[C@H](C(=O)N[C@H]2CCCCNC(=O)[C@H](CC(N)=O)NC(=O)[C@@H](CC(=O)[O-])NC(=O)[C@H](Cc3cnc[nH]3)NC(=O)[C@@H](Cc3ccccc3)NC(=O)[C@H]([C@@H](C)CC)NC(=O)[C@@H](CCCN)NC2=O)[C@@H](C)CC)CS1.[Zn+2] [Bacitracin zinc] | 109
12 | CC(C)NCC(O)COc1ccc(COCCOC(C)C)cc1 (racemic) [(±)-Bisoprolol hemifumarate] | 102
13 | CCC[C@H](NC(=O)/C(C#N)=C/c1cccc(Br)n1)c1ccccc1 | 5.45
14 | C[C@H](NC(=O)/C(C#N)=C/c1ccc(O)c(O)c1)c1ccccc1 [Tyrphostin B44, (+) enantiomer] | 93.4
15 | N#C/C(=C\c1ccc(O)c(O)c1)C(=O)Nc1ccccc1 | 83.4
16 | C[C@H](NC(=O)/C(C#N)=C/c1cccc(Br)n1)c1ccccc1 | 7.49 ± 1.2
17 | N#C/C(=C\c1ccc(O)c(O)c1)C(=O)NCc1ccccc1 | 102 and 98.5
18 | CC(C)c1cccc(=O)c(O)c1 [Hinokitiol] | 87.3
19 | CCC(C)[C@H](NS(=O)(=O)c1cccc2ccccc12)C(=O)N[C@H](C=O)Cc1c[nH]c2ccccc12 (stereo partly specified) | 90.3
20 | CNC(=O)CN(CCN(CCN(CC(=O)O)CC(=O)NC)CC(=O)O)CC(=O)O.O.[Gd] [Gadodiamide (Omniscan)] | 101
21 | Cc1ccccc1C(=O)Nc1ccc(C(=O)N2CCCC(N(C)C)c3ccccc32)cc1 (stereo unspecified) [Mozavaptan] | 41.2
